# Screens deposited in PubChem BioAssay by National Center for Advancing Translational Sciences (NCATS).
# Most compounds without a hit are left out; they make up all but 2.4% or so of the library.
# D2 antagonist = antagonists of human D2 dopamine receptor | HEK293 TREx D2 cells, calcium flux, dopamine EC80 | inhibition, % at 10 µM | 2% of 340,000 active | AID 485344; in the data active = inhibition above about 30%; inactive = below that, where a call was filed; also: 0% is about no effect
# Target sequence (P14416 whole entry, looked up): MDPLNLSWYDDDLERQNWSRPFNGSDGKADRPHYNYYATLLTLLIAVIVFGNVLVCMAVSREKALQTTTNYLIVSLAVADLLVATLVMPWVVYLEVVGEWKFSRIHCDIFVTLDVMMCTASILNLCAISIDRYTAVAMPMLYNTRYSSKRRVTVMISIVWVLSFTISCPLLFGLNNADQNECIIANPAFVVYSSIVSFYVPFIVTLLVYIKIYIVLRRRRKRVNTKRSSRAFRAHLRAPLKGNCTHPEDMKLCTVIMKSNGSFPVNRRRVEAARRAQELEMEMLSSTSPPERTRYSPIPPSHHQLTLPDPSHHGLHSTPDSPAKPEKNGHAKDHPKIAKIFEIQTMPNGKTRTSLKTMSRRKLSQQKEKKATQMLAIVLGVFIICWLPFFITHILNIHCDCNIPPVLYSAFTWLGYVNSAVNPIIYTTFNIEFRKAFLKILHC
#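 Overnight-induced (tetracycline, 30 C) HEK293 T-REx cells carrying force-coupled D2 receive a no-wash calcium dye, then compound, then EC80 dopamine at 180 s; signals are read kinetically throughout.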
# D2 ag-1 = agonists of human D2 dopamine receptor (beta-arrestin) | AID 624465 | activation, % (concentration not given with the values) | DiscoveRx PathHunter D2 beta-arrestin, luminescence, 90 min; 100% = 57 uM dopamine signal | 0.084% of 360,000 active | P14416; in the data active = activation above about 40%; inconclusive = between about 15% and that limit
#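 Agonist mode: compounds alone added to overnight-plated D2 PathHunter cells for 90 min at 37 C, with 57 uM final dopamine (EC100) defining full response. Beta-arrestin recruitment detected by chemiluminescent reagent, read after 1 h at ambient temperature.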
# D2 PAM-1 = positive allosteric modulators of human D2 dopamine receptor | DiscoveRx D2 beta-arrestin cells, luminescence, 90 min; 100% = 57 uM dopamine signal | P14416 | 0.23% of 360,000 active | potentiation, % (test concentration not listed); in the data active = potentiation above about 50%; inconclusive = mostly about 30% to 49%
#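 PathHunter D2 cells, attached overnight at 37 deg C, received compound in DMSO plus dopamine at EC20 (50 nM final) for 90 min at 37 deg C. Beta-arrestin recruitment was read as luminescence after 1 h with detection reagent at ambient temperature.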
# D2 ag-2 = agonists of human D2 dopamine receptor; HEK293 T-REx D2 cells, calcium flux agonist mode; 0.53% of 340,000 active; activation, % at 2 µM; P14416; AID 485358;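 active = activation over 3 SD above normal in the single-dose calcium agonist read, cut at about 30% in these data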; also: 0% is about no effect
#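 HEK293 Trex D2 cells, tetracycline-induced, o/n 30 C 5% CO2; no-wash Ca dye, RT 30–90 min; 10-cycle baseline, 23 nl cpd added, kinetic Ca read 180 s; agonist hits = positive Ca response.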
# D2 PAM-2 = positive allosteric modulators of human D2 dopamine receptor. 0.34% of 340,000 active. AID 485347. potentiation, % at 10 µM. P14416. HEK293 T-REx D2, calcium flux, EC20 dopamine potentiation;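 active = potentiation over 3 SD above the plate norm, cut at about 30% in these data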; also: 0% is about no effect
#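 Using a no-wash calcium dye in inducible, force-coupled HEK293 Trex cells expressing D2, we tracked fluorescence each second for 180 s after compound, then for 180 s after EC20 dopamine to detect augmented signalling.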
# * marks the source's active call; other numbers are inactive results; ? = inconclusive; / = no result shown.
SMILES,D2 antagonist,D2 ag-1,D2 PAM-1,D2 ag-2,D2 PAM-2
CC(C)CN1C(=O)c2ccc(C(=O)NCc3ccccn3)cc2C1=O,4,-2,-6,1,0
COc1cc2c(cc1OC)C(c1cc3ccc(C)cc3[nH]c1=O)N(C(=O)c1ccco1)CC2 (configuration not stated),11,-1,-5,3,9
Cc1ccc(NC(=O)C2CCN(S(=O)(=O)c3ccc4c(c3)NC(=O)C(C)S4)CC2)cc1Cl (configuration not stated),73*,0,-1,2,-14
Fc1cccc(F)c1CN1CCN(c2ncccn2)CC1,-3,?,21,33*,-14
Cc1ccc(NC(=O)CCS(=O)(=O)c2ccc3c(c2)oc(=O)n3C)c(Br)c1,/,/,/,0,-5
C[C@@H](CO)NC(=O)[C@H]1O[C@@H](n2cnc3c(N)ncnc32)[C@H](O)[C@@H]1O,/,-4,-6,/,/
O=C(CCN1C(=O)/C(=C/c2ccc(F)cc2)SC1=S)NC1C=CS(=O)(=O)C1 (configuration not stated),-9,1,-8,0,56*
Cc1cc(C)cc(NC(=O)c2cccc(N3CCCS3(=O)=O)c2)c1,/,/,/,0,-6
O=C1/C(=C\c2cc([N+](=O)[O-])ccc2O)SC(=S)N1Cc1ccc(Cl)cc1,-14,-7,-13,90*,4
Cc1cc(NC(=O)CSc2nc(C3CCCCC3)nc3ccccc23)no1,-24,-1,-8,0,-1
CCC(Cc1ccccc1)OC(=O)c1ccccc1C(=O)O (configuration not stated),/,2,2,/,/
COc1ccc(-c2nc(CSCC(=O)N3CCc4ccccc4C3)c(C)o2)cc1OC,45*,-7,-10,0,22
CC(=O)c1coc2ccc(OCCN3CCCCC3)cc12,42*,0,-22,0,-24
COc1ccc(CN2CCC(C(=O)N(C)CCc3ccc(OC)c(OC)c3)CC2)c(OC)c1,-11,2,-19,0,31*
Cc1cccc(OCc2ccc(-c3nc(C#N)c(NCc4cccnc4)o3)o2)c1,/,/,/,/,-11
O=C(Nc1nnc(C(F)(F)F)s1)c1ccc(Br)s1,35*,-10,-6,19,-18
N#Cc1c(-c2ccc(F)cc2)c(-c2ccc(F)cc2)nn(CCO)c1=O,/,1,-9,/,/
Cn1nnc(NC(=O)CSc2ccc(Cl)cc2)n1,40*,-1,-5,0,8
CCc1cccc(C)c1NC(=O)CSc1nnc(C)o1,0,0,6,1,37*
CN1C(=O)c2oc3ccccc3c(=O)c2C1c1ccccn1 (configuration not stated),4,1,-2,0,32*
S=C(NCCc1ccccc1)N1CCc2ccccc2C1,41*,-2,-13,-1,-11
CN1CCC(=O)N(CCSc2ccc(Br)cc2)CC1,53*,-3,-13,-1,3
COc1cccc(-c2cn3ncsc3n2)c1,/,/,/,-1,9
COC(=O)c1c(-c2ccc(Cl)cc2)noc1N1CCN(c2cc(C)ccc2C)CC1,/,/,/,1,14
N#Cc1ccccc1OCc1nnc(-c2ccccc2Br)o1,12,2,-1,0,-5
SMILES,D2 antagonist,D2 ag-1,D2 PAM-1,D2 ag-2,D2 PAM-2
CCCn1c(Nc2ccccc2C)nc2ccccc21,42*,0,-33,0,-13
COc1ccc2c(c1)-c1nc(NC(=O)c3ccco3)sc1CC2,5,3,1,-1,2
O=S(=O)(c1cccc(NC(=S)Nc2ccc(Br)cc2Cl)c1)N1CCOCC1,38*,-8,-22,0,9
CCCC(c1nnnn1Cc1ccc(F)cc1)N1CCN(C2CCCCC2)CC1 (configuration not stated),-12,-1,-21,-1,3
OC(CNCC1COc2ccccc2O1)COc1ccc(Cl)cc1 (configuration not stated),104*,-2,-4,33*,-19
CCOc1cc(CNc2ccc(O)cc2)ccc1OCc1ccc(Cl)cc1Cl,-14,44*,96*,-1,8
O=C(CCOc1ccccc1)N(Cc1cccnc1)c1nc2ccc(F)cc2s1,/,/,/,1,7
Cc1ccc(NC(=S)Nc2ccc3[nH]c(=O)[nH]c3c2)cc1,-4,-3,-3,1,0
